# Data as given in PubChem BioAssay AID1986 (Sanford-Burnham Center for Chemical Genomics, 2009).
# Values joined by “and” are separate entries in the source; they are usually repeats but may differ in a detail not shown here. Equal entries are not always repeated. The whole screen tested about 290,000 compounds, of which about 890 (0.31%) were called active. The sample holds actives, similar compounds and a random draw of the others, so the mix is not that of the screen. Rule as the data show it: active = inhibition mostly above about 52% (no sharp cut-off); inactive = mostly below about 76%.
# Test: cell-free HIV fusion peptide-binding blockers – biochemical, uHTS, fluorescence dequenching, primary screen (AID 1986)
# Conditions: 30 min, stronger effect = higher value
# [1] = measured here: repeat confirmation average inhibition, at 18.6 µM
SMILES,inhibition (at 20 µM),inhibition [1]
O=C(Nc1ccccc1)c1ccc(NCC2CCCO2)c(S(=O)(=O)N2CCOCC2)c1 (configuration not stated),-0.2% (inactive),–
Oc1ccc2nnc3c(Br)cnn3c2c1,82.2% (active),59.6%
CCN1CCN(CC(O)COc2ccc(Cl)cc2)CC1 (configuration not stated),-1.2% (inactive),–
O=S(=O)(Nc1cccc(S(=O)(=O)N2CCCCCC2)c1)c1ccccc1,-0.4% (inactive),–
O=C(O)C(c1ccccc1)N1C(=O)/C(=C\c2ccc(-c3cccc(Cl)c3)o2)SC1=S (configuration not stated),91.2% (active),120%
CN1CCC2(CC1)C1CN(C)CC=C1C(C#N)=C(N)C2(C#N)C#N (configuration not stated),51.5% (active) and 103% (active),50.3%
CCOc1ccc(N(C)C(=O)CCc2nnc3ccc(N4CCC5(CC4)OCCO5)nn23)cc1,0.1% (inactive),–
CN(C)[C@@H]1C(=O)C(C(=O)NCN2CCCC2)=C(O)[C@@]2(O)C(=O)C3=C(O)c4c(O)cccc4[C@@](C)(O)C3CC12 (some centres not stated),55.1% (active),–
O=C(CNC(=O)c1ccco1)OCC(=O)c1ccc([N+](=O)[O-])cc1,-0.7% (inactive),–
CN(/C=C/C(=C/C=[N+](C)c1ccccc1)OCCCS(=O)(=O)[O-])c1ccccc1,71.6% (active),–
N#Cc1c(N)sc(=S)c2c1CCCC2,0% (inactive),–
O=C(OCCN1C(=O)c2cccc3c(N4CCOCC4)ccc(c23)C1=O)c1ccc(Cl)cc1,149% (inactive),–
CN(C)C(=O)c1ccc(-c2cc(C(F)(F)F)nn2C)s1,-1.2% (inactive),–
COc1ccc(C)cc1NC(=O)c1ccccc1NS(=O)(=O)c1ccc(Cl)s1,60.5% (active),–
N#C/C(=C/c1ccc(N2CCCCC2)cc1)c1cccc(F)c1,1.6% (inactive),–
N#Cc1c(NC(=S)NC(=O)c2ccccc2)sc2c1CCN(CCc1ccccc1)C2,138% (inactive),–
CCCCC[C@H](O)/C=C/[C@@H]1[C@@H](C/C=C\CCCC(=O)O)[C@@H](O)C[C@H]1O,-0.8% (inactive),–
C/C(CC(=O)Nc1ccc(Cl)c(C(F)(F)F)c1)=N\NC(=O)c1ccccc1O,26.3% (inactive),–
CCOC(=O)C1=NOC(CNC(=O)c2c(-c3ccccc3Cl)noc2C)C1 (configuration not stated),0.6% (inactive),–
C=CCNC(=O)N[C@@H](Cc1ccccc1)C(=O)OC,-0.9% (inactive),–
CCC1(c2ccccc2)NC(=O)N(CC(=O)Nc2ccc(OC)nc2)C1=O (configuration not stated),116% (active),–
Cc1cc(C)n(-c2nc3ccccc3c(=O)n2OCC(=O)OCc2ccccc2)n1,-0.4% (inactive),–
Cc1cc(Nc2ccccc2)n(C(=O)c2ccccc2)n1,-3% (inactive),–

SMILES,inhibition (at 20 µM),inhibition [1]
COc1ccccc1C(C)NC(=O)CCOc1cccc(C)c1 (configuration not stated),-1.1% (inactive),–
COc1ccc2nc(N/C(N)=N/C(=S)Nc3cccc(C)c3)nc(C)c2c1,1.7% (inactive),–
Cc1cc2c(ncn2Cc2ccccc2)c(NS(C)(=O)=O)c1C,-1% (inactive),–
CS(=O)(=O)Oc1ccc2c(c1)O/C(=C\C=C\c1ccccc1)C2=O,3.8% (inactive),–
COC(=O)c1ccccc1NC(=O)COC(=O)[C@H](C)NC(N)=O,-2.5% (inactive),–
Cc1cc(C)n2cc(CSc3nncn3C)nc2n1,-1.3% (inactive),–
COc1cc(OC)c(OC)cc1CN1CCc2ccccc2C1,1% (inactive),–
N#Cc1ccc2ccn(CC(=O)NCc3ccccc3)c2c1,-1.6% (inactive),–
Cc1ccc(CN2CCC(n3nccc3NC(=O)C3CCOC3)CC2)cc1C (configuration not stated),-0.8% (inactive),–
CCN(CC)C(=O)Cn1c(=O)n(C)c2ccccc21,-1.6% (inactive),–
Cc1nonc1NC(=O)CSc1cn[nH]n1,-0.1% (inactive),–
O=C(O)c1c2c(nc3ccccc13)/C(=C/c1cccc([N+](=O)[O-])c1)CCC2,2.3% (inactive),–
CCOC(=O)CC1C(=O)NCCN1c1nc2c(C)cccn2c(=O)c1/C=C1\SC(=S)N(CC(C)C)C1=O (configuration not stated),117% (active),–
CCN(CC)c1ccc2c(C)c(Cl)c(=O)oc2c1,4.7% (inactive),–
O=C(O)C(c1ccccc1)N1C(=O)/C(=C\c2ccc(-c3ccc(Br)cc3)o2)SC1=S (configuration not stated),143% (inactive),–
COc1ccc(OC)c(/C=C2\Oc3cc(OCC(=O)N4CC(O)C[C@H]4C(=O)O)ccc3C2=O)c1 (some centres not stated),2.3% (inactive),–
COc1ccccc1CC(=O)Nc1cccc2c1CCCC2,-2.5% (inactive),–
CCOC(=O)C(=Cc1ccc(-c2ccsc2C(=O)OC)o1)C(=O)OCC,2.2% (inactive),–
O=C(COC(=O)c1ccc([N+](=O)[O-])s1)NC(c1ccccc1)c1ccccc1,0% (inactive),–
Nc1c(C(=O)N/N=C/c2cccnc2)oc2nc(-c3ccccc3)cc(-c3ccco3)c12,32.7% (inactive),–
COc1cccc(NC(=O)CCc2nnc3ccc(NCc4ccco4)nn23)c1,1.7% (inactive),–
CCN(CC)C(=O)c1ccc(/C=C/c2c[nH]c3ccccc23)[n+](C)c1,91.3% (active),81.7%
COc1ccc(O)c(/C=c2/sc3nc4cc(C)c(C)cc4n3c2=O)c1,-3.1% (inactive),–

SMILES,inhibition (at 20 µM),inhibition [1]
CCCn1nc([N+](=O)[O-])c(C(C#N)c2nc3ccccc3s2)c(Cl)c1=O (configuration not stated),52.4% (inactive),39.3%
COc1cc(/C=C2\SC(=Nc3ccccc3)N(Cc3ccco3)C2=O)ccc1OC(C)C(=O)O (configuration not stated),34.6% (inactive),–
CCCNC(=O)Cn1c(=O)/c(=C\c2ccc(-c3ccc([N+](=O)[O-])cc3)o2)s/c1=C\C(=O)C(C)(C)C,145% (inactive),–
COc1ccc(/C=C2\C(=O)NCC(=O)N2C)cc1,-3.1% (inactive),–
Cc1nc(NC(=O)CSc2cc(C)c3ccccc3n2)c(Cl)cc1Cl,-0.4% (inactive),–
CCCN(CCC)S(=O)(=O)c1ccc(C(=O)OCCN2C(=O)c3cccc4c(N5CCOCC5)ccc(c34)C2=O)cc1,63.4% (active),–
CC(C(=O)N(C)C1CCS(=O)(=O)C1)N1C(=O)/C(=C/c2ccco2)SC1=S (configuration not stated),24.8% (inactive),–
CCCn1nc([N+](=O)[O-])c(C(C#N)c2nc3ccccc3o2)c(Cl)c1=O (configuration not stated),51.5% (active),–
Cc1[nH]c2ccccc2c1/C=C/c1cc[n+](C)cc1,144% (inactive),–
CCc1ccccc1N(C(=O)CCC(=O)Nc1cc(C)on1)C(C(=O)NC1CCCC1)c1ccco1 (configuration not stated),0.8% (inactive),–
CCOC(=O)CNC(=O)CNC(=O)Cn1ccc2ccccc2c1=O,-0.8% (inactive),–
O=c1c2ccccc2nc(/C=C/c2c[nH]c3ccccc23)n1CCO,5.3% (inactive),–
COc1ccc2c(c1)CC/C(=C/c1ccco1)C2=O,44.1% (inactive),–
COc1ccc(C(=O)C23CC4CC(C2)CC(C(=O)c2ccc(OC)cc2)(C4)C3)cc1,-1.1% (inactive),–
CC1=C(C#N)C(=O)N(C2CCS(=O)(=O)C2)C(=O)/C1=C\c1ccco1 (configuration not stated),83.1% (active),–
CCN1CCc2c(sc(NC(=O)C3COc4ccccc4O3)c2C(N)=O)C1 (configuration not stated),-0.3% (inactive),–
Cc1ccc(Nc2nc(N)c([N+](=O)[O-])c(N3CCOCC3)n2)cc1,-3.1% (inactive),–
O=C(NN=C1CCCC1)c1ccc(Cl)cc1,-0.5% (inactive),–
CC1CCCN(S(=O)(=O)c2ccc([N+](=O)[O-])cc2)C1 (configuration not stated),1.5% (inactive),–
Cc1cc(/C=C\c2ccccc2)nc2ccccc12,1.2% (inactive),–
Cc1cc(-c2csc(N)n2)c(C)n1Cc1ccco1,46.3% (inactive),–
Oc1c(C=Nc2cccc3cccnc23)sc2ccccc12,85.8% (active),50.9%
O=C(CSc1nnc(SCc2ccccc2)s1)N/N=C/C=C/c1ccco1,33.4% (inactive),–

SMILES,inhibition (at 20 µM),inhibition [1]
N#CC1CC(c2ccc([N+](=O)[O-])cc2)=NN1c1ccc([N+](=O)[O-])cc1 (configuration not stated),83.7% (active),–
Clc1cccc(CN2CCN(c3nc4nonc4nc3NC3CC3)CC2)c1,3.4% (inactive),–
COc1ccccc1S(=O)(=O)Cc1ccc(C(=O)NCc2ccco2)o1,1.6% (inactive),–
COc1cc2c(cc1NC(=S)NC(=O)/C=C/c1ccco1)oc1ccccc12,67.5% (active),–
N#Cc1c(-c2ccccc2)cc(-c2ccco2)c(C#N)c1N,70.5% (active),–
Cc1cc[n+](-c2nc3ccccc3nc2[N-]S(=O)(=O)c2ccccc2)cc1,12.1% (inactive),–
COCCCNC(=O)c1ccc(CS(=O)(=O)c2cccc(C(F)(F)F)c2)o1,-1.7% (inactive),–
Cc1ccccc1NC(=O)Cn1c(=O)sc2ccccc21,-1.5% (inactive),–
Cc1ccc(S(=O)(=O)CCSc2cccc(C(=O)Nc3ccccc3C(=O)O)c2)cc1,51.2% (active),–
Cc1c(C(=O)O)sc2nc(/C=C/c3cccc(F)c3)[nH]c(=O)c12,27.7% (inactive),–
O=C(Nc1cc(S(=O)(=O)N2CCOCC2)ccc1N1CCOCC1)c1cccc(S(=O)(=O)N2CCCCC2)c1,0.7% (inactive),–
COc1cc(C(=O)Nc2nc(-c3cc(C)ccc3C)c(C)s2)ccc1OCC(=O)Nc1ccc(F)cc1,-1% (inactive),–
COc1cc(NC(=O)C(C)Oc2ccccc2)ccc1NC(=O)COc1ccccc1 (configuration not stated),1.7% (inactive),–
CCOC(=O)c1ccc(N=C2SC(C(=O)NC)CC(=O)N2Cc2ccc(F)cc2)cc1 (configuration not stated),0.9% (inactive),–
CCOC(=O)C1=C(COC(=O)C2(C)CC2(Cl)Cl)NC(=O)NC1c1ccccc1 (configuration not stated),-1.7% (inactive),–
CC(C)C(=O)NNC(=O)c1csc(-c2cccs2)n1,0% (inactive),–
COC(=O)c1ccc(N)cc1O,-0.9% (inactive),–
O=C(O)c1cccc(-c2ccc(/C=N/n3cnnc3)o2)c1,1.6% (inactive),–
O=C(O)c1ccc2c(c1)C1C=CCC1C(c1ccncc1)N2 (configuration not stated),24.6% (inactive),–
S=c1[nH]nc(-c2ccco2)n1/N=C/C=C/c1ccccc1,3.2% (inactive),–
O=C(O)c1ccc(-n2cccc2/C=N\NC(=O)c2cc3cc(Br)ccc3o2)cc1,50.1% (active),–
COc1ccc(NC(=O)CCCN2C(=O)/C(=C\c3ccco3)SC2=S)cc1,33.7% (inactive),–
